Consider one molecule from PubChem BioAssay (NCATS).

Holding throughout (assay): qHTS profiling for inhibitors of Plasmodium falciparum proliferation (AID 504749); note: nearly all actives have a fitted effect of over 60% in size
Conditions in all cases: P. falciparum in erythrocytes, SYBR Green DNA, 72 h; series mostly up to 28.7 µM

In one assay the test system is CP256. The method, boiled down: (§1)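 Quantitative HTS: compounds pinned into medium, infected erythrocytes added (0.3% parasitemia, 2.5% hematocrit), 72 h culture at 37 C under 5% CO2. Saponin/Triton lysis with SYBR Green I, overnight RT, then fluorescence read.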
In the next assay the test system is CP262. The method, boiled down: as §1
In the next assay the test system is CP268. The method, boiled down: as §1
A further assay relates to CP269. The method, boiled down: as §1
For a further assay, the system named is CP297. The method in brief:
as §1

In the next assay the test system is CP315. The method in brief: as §1
The test system of another assay is CP329. The method in brief:
as §1

Another assay concerns DIV14. The method, boiled down: as §1
In a further assay the test system is DIV17. The method in brief: as §1
The next assay deals with Dd2. The method, boiled down:
as §1

The next assay has as its system ECU. The method in brief:
as §1

The next assay concerns FAB9. The method in brief:
as §1

In another assay the test system is GB4. The method in brief:
as §1

A further assay relates to HB3. The method in brief: as §1
For the next assay, the system named is JCK. The method, boiled down: as §1
A further assay concerns PAD. The method in brief: as §1
For another assay, the system named is PC49. The method in brief:
as §1

Another assay deals with TAB113. The method, boiled down:
as §1

The test system of a further assay is W2. The method in brief:
as §1

Structures are written as SMILES. Records with an inconclusive call do not appear. A number with no mark means an inactive call. Active and inactive are the calls of the source. Calls come from the whole dose curve; as a rule, active = well fitted inhibition curve with a large enough effect; inconclusive = small, poorly fitted or top-dose-only effect; inactive = flat fitted curve, though single readings scatter.
Potency is the fitted concentration of half-maximal effect.

`C[C@@](Cc1ccccc1)(NC(=O)CN)c1ccccc1`: the Potency entry with CP256, in the assay with CP262, in the assay on CP268, with CP269, in the assay on CP315 and in the assay on CP329 was “inactive” throughout. Moreover, the Potency result with ECU, with FAB9, in the assay on HB3, in the assay with JCK, with PAD and in the assay with TAB113 was “inactive” each time. In addition, the Potency in the assay with CP297 was 9.53 µM (active); with DIV14, 3.79 µM (active); with DIV17, 4.78 µM (active); in the assay with Dd2 it was 12.6 µM (active); in the assay on GB4 it was 8.49 µM (active); in the assay on PC49, 3.55 µM (active). Moreover, in the assay with W2, the Potency is 3.79 µM (active).
